Measurements from the supplement of paper PMC3334620.
In all, about 33,000 sequences were measured (“E-score (-0.5 to 0.5)”: median about -0.0014, highest 2% from about 0.25 on). What follows is part of a selection rich in the highest values, with near analogues and random picks from the rest.

Target: T1, Cad1 (UniProt P24813)
T1 sequence: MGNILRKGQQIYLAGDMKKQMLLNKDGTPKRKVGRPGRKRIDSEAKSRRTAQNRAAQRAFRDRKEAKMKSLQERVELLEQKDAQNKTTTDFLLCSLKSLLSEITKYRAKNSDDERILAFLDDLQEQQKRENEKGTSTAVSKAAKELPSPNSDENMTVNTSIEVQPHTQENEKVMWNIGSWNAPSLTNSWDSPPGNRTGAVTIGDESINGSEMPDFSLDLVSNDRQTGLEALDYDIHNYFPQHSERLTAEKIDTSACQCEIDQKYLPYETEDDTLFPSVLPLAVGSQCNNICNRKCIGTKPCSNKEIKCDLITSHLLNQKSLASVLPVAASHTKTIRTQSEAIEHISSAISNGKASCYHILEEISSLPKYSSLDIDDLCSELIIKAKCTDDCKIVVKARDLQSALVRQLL
Test: PBM E-score (8-mer binding enrichment) (E-score (-0.5 to 0.5)); higher = stronger / more preferred TF binding
Settings: protein concentration: 100 nM; construct: GST-full length
Method: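 Universal 'all 10-mer' protein binding microarrays (Agilent AMADID 015681) probed with GST-tagged S. cerevisiae TFs (full-length or DBD) made by in vitro transcription/translation (PURExpress), about 100-200 nM. Bound TF was detected with fluorescent anti-GST. Each ungapped 8-mer (which stands for itself and its reverse complement) is scored by the PBM enrichment score (E-score), a modified Wilcoxon-Mann-Whitney statistic from -0.5 to +0.5, computed with the Universal PBM Analysis Suite. Scale: above 0.35 generally sequence-specific binding.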

| Sequence | PBM E-score |
| --- | --- |
| AGGTCAAC | 0.00774 |
| AACCCCAA | 0.113 |
| ATAATTTA | 0.236 |
| ATAAGAAT | 0.284 |
| CGTCGCGA | 0.111 |
| GCACCAAA | -0.0001 |
| CTTATAAC | 0.177 |
| AATATTTC | 0.264 |
| AGAGACCT | -0.104 |
| CCCTGAAC | 0.229 |
| TTGACCAA | 0.0548 |
| GACAAATC | 0.306 |
| CCAACGCA | 0.0411 |
| TAGAACTA | 0.0157 |
| CGACCCGC | 0.0365 |
| AAGGTTGC | -0.00934 |
| ACTTATCT | 0.0827 |
| TGCGGCCA | -0.03 |
| CAATTCGC | 0.322 |
| ATGAACGG | -0.0252 |
| ACATATAT | 0.155 |
| CGATTACA | 0.197 |
| AATAACGG | 0.253 |
| CGAACTCC | 0.0429 |
| CGCGCACG | 0.0231 |

| Sequence | PBM E-score |
| --- | --- |
| AATGCATT | 0.229 |
| CTTACGTA | 0.328 |
| ACAACCAC | 0.056 |
| CTAATTAG | 0.41 |
| CGCGCTTA | 0.262 |
| GTTATAAA | 0.184 |
| GCAATTGC | 0.33 |
| ATATATAG | 0.175 |
| CGCCGGCC | -0.124 |
| CTTTGCAA | 0.0374 |
| AATTGATG | 0.251 |
| GTGACTAA | 0.37 |
| ACGTAGGG | -0.284 |
| CTACGGCC | -0.0892 |
| AGTCGACA | 0.22 |
| TAAAATTA | 0.297 |
| CAGAGCAA | -0.0906 |
| ATATCAAC | 0.253 |
| CTTTAATA | 0.218 |
| ATGACTAC | -0.181 |
| CTCTATAC | 0.0205 |
| CCTAATTA | 0.156 |
| GCTCAGCC | -0.143 |
| GGCGCTGA | -0.0921 |
| ACTTTGGC | -0.0521 |

| Sequence | PBM E-score |
| --- | --- |
| ACTGGGAA | -0.0452 |
| AAGAGTCG | 0.0695 |
| ACTATAGG | -0.161 |
| TTAAGCAA | -0.0269 |
| ACAAGCGG | 0.0904 |
| TGCGAAAA | 0.266 |
| AAACGTAC | 0.0592 |
| AGATTACC | 0.107 |
| GGAGCACC | -0.0566 |
| ACATCCCG | 0.147 |
| ATGGCCAC | -0.21 |
| TCCGGGCA | 0.00134 |
| AATTATCA | 0.266 |
| AAAGTCAT | 0.074 |
| GCTATATA | 0.149 |
| ACACCCGA | 0.134 |
| GCGGGTCC | -0.207 |
| ACGCACCC | -0.147 |
| AATATATA | 0.244 |
| CGATCCGA | 0.251 |
| ACATATTG | 0.0269 |
| ATGCCGTC | -0.0686 |
| ATTAATGA | 0.306 |
| CTGCGCGC | 0.302 |
| ACTCGTAA | 0.292 |

| Sequence | PBM E-score |
| --- | --- |
| ACCCATGA | -0.0855 |
| AGTGTAGC | -0.0088 |
| AGCACACT | -0.0625 |
| CGAACTGA | -0.17 |
| ATAAATTG | 0.253 |
| ACGCAGAC | 0.0915 |
| CATATAAA | 0.0106 |
| AACGCCAT | -0.0315 |
| AAACACCA | -0.00879 |
| CGAAAATA | 0.163 |
| AAGTTGGC | -0.125 |
| AGAAGAAT | -0.0672 |
| AAACATAC | -0.123 |
| ACATAACA | 0.273 |
| AATCTAGG | 0.00096 |
| AATCGATG | 0.271 |
| GACCGATC | -0.128 |
| CTAACTAA | 0.206 |
| GCTCGCGA | 0.3 |
| TTAATCAA | 0.199 |
| AAACTTAT | 0.256 |
| TATATATA | 0.377 |
| AAGTCTAG | -0.155 |
| GCATTTAA | 0.0157 |
| CGTAACCC | -0.0539 |

| Sequence | PBM E-score |
| --- | --- |
| AAGTGTTA | 0.0352 |
| CTCTAGTC | -0.388 |
| ACTGTTTG | -0.0907 |
| ATGCGCAC | 0.14 |
| AGTTCATC | 0.0446 |
| ATAATTAT | 0.377 |
| TTTATAAA | 0.261 |
| ACTACTAT | 0.253 |
| CAGCTTCA | 0.0676 |
| GGTGCTGA | -0.0741 |
| GACCACGA | 0.0423 |
| GCGTTAGC | 0.0751 |
| GTACTAAA | 0.054 |
| ATGAAAAG | 0.0321 |
| ACGAAAGC | 0.00748 |
| ATAAGTTC | 0.197 |
| CTCAGCAC | 0.0326 |
| AACGAAAG | 0.0872 |
| GCGGAGAC | 0.267 |
| ATCCTAGA | -0.0558 |
| CCCTTTAA | -0.135 |
| ATTACACG | 0.0358 |
| ATACGTAC | -0.0354 |
| CTATAGCA | -0.0148 |
| AGGTCTCG | -0.2 |

| Sequence | PBM E-score |
| --- | --- |
| ATCCGTAC | 0.177 |
| CGGACGAC | -0.0294 |
| CGTTCTGA | -0.16 |
| ACGTAATG | 0.147 |
| ACCCGGAC | -0.179 |
| AGCGTAAA | 0.0495 |
| TGTACACA | 0.256 |
| ATTAGATA | 0.211 |
| AAATAGTC | -0.0981 |
| CAGGTTTC | 0.111 |
| ACTTAGTG | -0.142 |
| AATATCAA | 0.138 |
| AGCCCGAC | -0.149 |
| GGGCATTA | -0.152 |
| TGTATACA | 0.272 |
| CCAGCCAG | -0.207 |
| GCAACAGC | -0.076 |
| AGACTCAG | 0.0244 |
| GAGAACTA | 0.103 |
| ACTACATA | 0.0142 |
| AATTACTA | 0.32 |
| ATTTGTTA | 0.203 |
| CACTTAAC | 0.00927 |
| ATGATATA | -0.027 |
| GTTCATGA | 0.262 |

| Sequence | PBM E-score |
| --- | --- |
| TGACAAAA | 0.251 |
| TATTGCAA | 0.19 |
| AAATTATA | 0.237 |
| CTATATAG | 0.0376 |
| AAATTAGT | 0.273 |
| ATGTTTTC | 0.268 |
| AGTTATAT | 0.101 |
| GAACATAC | 0.0334 |
| GACTTATA | 0.214 |
| GAAATTAC | 0.234 |
| AACGGATA | 0.252 |
| TTGGTAAA | 0.073 |
| GAACAAAC | 0.0779 |
| AATAATAA | 0.305 |
| AATATTCC | 0.297 |
| CTGACAAG | 0.101 |
| CAAGCAAA | 0.0203 |
| ACTAATGG | 0.209 |
| CGCGTTAC | 0.139 |
| TTCCGGAA | 0.316 |
| ATTACTCC | 0.0689 |
| ATAATTGA | 0.149 |
| CCCGTTCG | 0.016 |
